Reference: PubChem BioAssay (Tox21)
Records with an inconclusive call do not appear. Activity calls are given as the source filed them. Unless noted, calls come from the whole dose curve; as a rule, active = well fitted curve in the direction sought with a large enough effect in the repeat runs; inconclusive = weak or mixed curves; inactive = no such curve, though single readings can be large; an effect the other way counts as inactive or inconclusive.

Assays:
[1] = qHTS assay for small molecule agonists of the p53 signaling pathway (AID 651631; calls by dose curve; note: nearly all actives have a fitted effect of over 15% in size; note: potency is the fitted concentration of half-maximal effect)
Method in brief: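 Agonist mode screen using a stably integrated beta-lactamase gene under p53 response elements in HCT-116 cells. Compound exposure lasts 16 h at 37 °C; fluorescence intensity is measured following 2 h FRET substrate loading.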

[2] = qHTS assay for small molecules that induce genotoxicity in human embryonic kidney cells expressing luciferase-tagged ATAD5 (AID 651632); note: nearly all actives have a fitted effect of over 15% in size
Method in brief: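 A rise in luciferase signal from ATAD5-tagged HEK293T cells marks genetic stress. Cells were exposed to compounds for 16 hr at 37C, 5% CO2, then luciferase was quantified after a 30 min room-temperature incubation with Amplite.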

[3] = qHTS assay for small molecule agonists of the p53 signaling pathway - cell viability (AID 651633; calls by dose curve;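 note: p53RE-bla HCT reporter cells with a stable beta-lactamase p53 reporter; nearly all actives have a fitted effect of over 30% in size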)
Method in brief: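 p53RE-bla cells, seeded at 4,000 per well and rested 5 h at 37 C/5% CO2, received compounds in DMSO for 16 h at 37 C. CellTiter-Glo was then added, and luminescence was read after 30 min at room temperature to gauge cytotoxicity.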

[4] = qHTS assay for small molecules that induce genotoxicity in human embryonic kidney cells expressing luciferase-tagged ATAD5 - cell viability (AID 651634; calls by dose curve; note: nearly all actives have a fitted effect of over 25% in size; note: potency is the fitted concentration of half-maximal effect)
Method in brief: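 Cytotoxicity counter-readout: after 15.5 hr compound treatment at 37C, live-cell protease activity in ATAD5-luciferase HEK293T cells measured by CellTiter-Fluor fluorescence, 30 min development at 37C.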

[5] = qHTS assay for small molecule disruptors of the mitochondrial membrane potential - cell viability (AID 720634; calls by dose curve;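 note: human HepG2 liver cancer cells; nearly all actives have a fitted effect of over 20% in size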)
Method in brief: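 Cytotoxicity was quantified from ATP content by CellTiter-Glo luminescence in the same wells as the MMP dye read-out. HepG2 (2,000 cells/well) were plated overnight and exposed to compounds for 1 hr at 37 C.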

[6] = qHTS assay for small molecule disruptors of the mitochondrial membrane potential (AID 720635)
Method in brief: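 HepG2 cells (2,000/well) attached overnight at 37C, then took compound for 1 hr at 37C, 5% CO2. Mito-MPS dye was added for 30 min; fluorescence was read at 490/535 nm (monomers) and 540/590 nm (aggregates).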

[7] = qHTS assay to test for compound auto fluorescence at 535 nm (green) in HepG2 cells (AID 720675)
[8] = qHTS assay to test for compound auto fluorescence at 460 nm (blue) in HEK293 cells (AID 720678)
Method in brief: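 Cells were seeded and left to adhere for 4-5 hr at 37C. Compounds were then pin-transferred. After an overnight incubation at 37C under 5% CO2, intrinsic fluorescence at 405/460 nm was measured and referenced to triamterene.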

[9] = qHTS assay to test for compound auto fluorescence at 590 nm (red) in HEK293 cells (AID 720679)
Method in brief: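 Each well held 2,000 HEK293 cells in medium containing 10% dialyzed FBS. Following 4-5 hr attachment at 37C, 23 nL test compound or DMSO was added; plates sat overnight, and red fluorescence (540/590nm) was recorded.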

[10] = qHTS assay to test for compound auto fluorescence at 535 nm (green) in HEK293 cells (AID 720680)
[11] = qHTS assay to test for compound auto fluorescence at 460 nm (blue) in HEK293 cell free culture (AID 720681)
Method in brief: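 Test compounds were pinned into cell-free culture medium (DMEM with 10% FBS) and fluorescence was read directly at Ex/Em 405/460 nm. Signals were expressed as fluorescence equivalents of triamterene, with DMSO vehicle as control.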

[12] = qHTS assay to test for compound auto fluorescence at 590 nm (red) in HEK293 cell free culture (AID 720683)
Method in brief: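 Tox21 10K library compounds were pinned into cell-free DMEM with 10% FBS and fluorescence was read at excitation 540 nm. Activity is expressed as Rose Bengal sodium equivalency.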

[13] = qHTS assay to test for compound auto fluorescence at 590 nm (red) in HepG2 cell free culture (AID 720684)
Method in brief: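 Readout: intrinsic compound fluorescence at 590 nm emission after 540 nm excitation, scaled to Rose Bengal sodium. Matrix was cell-free MEM with 10% FBS; DMSO vehicle wells served as control.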

[14] = qHTS assay to test for compound auto fluorescence at 460 nm (blue) in HepG2 cell free culture (AID 720685)
Method in brief: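 Cell-free plates of MEM plus 10% FBS received 23 nL compound or DMSO vehicle; blue-channel (405/460 nm) intensity scored against triamterene as reference fluorophore.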

[15] = qHTS assay to test for compound auto fluorescence at 535 nm (green) in HepG2 cell free culture (AID 720686)
[16] = qHTS assay to test for compound auto fluorescence at 460 nm (blue) in HepG2 cells (AID 720687)
Method in brief: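 Cells (2,000/well in MEM with 10% FBS) attached overnight at 37 C, then were exposed to compound or DMSO for 1 hr at 37 C, 5% CO2. Fluorescence read at Ex/Em 405/460 nm, expressed as triamterene-equivalent signal.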

[17] = biological target: Glucocorticoid receptor (Homo sapiens) (UniProt P04150); experiment: qHTS assay to identify small molecule agonists of the glucocorticoid receptor (GR) signaling pathway (AID 720691; active = well fitted activation curve with a large enough effect in the signal ratio in the repeat runs, not every such curve was filed as active; the % refers to the signal ratio); details: GR-bla HeLa, beta-lactamase reporter ratio, 18 h; activation: at 62.4 µM (top of the series) unless noted
Chain of Glucocorticoid receptor (Homo sapiens) (P04150 whole entry, looked up): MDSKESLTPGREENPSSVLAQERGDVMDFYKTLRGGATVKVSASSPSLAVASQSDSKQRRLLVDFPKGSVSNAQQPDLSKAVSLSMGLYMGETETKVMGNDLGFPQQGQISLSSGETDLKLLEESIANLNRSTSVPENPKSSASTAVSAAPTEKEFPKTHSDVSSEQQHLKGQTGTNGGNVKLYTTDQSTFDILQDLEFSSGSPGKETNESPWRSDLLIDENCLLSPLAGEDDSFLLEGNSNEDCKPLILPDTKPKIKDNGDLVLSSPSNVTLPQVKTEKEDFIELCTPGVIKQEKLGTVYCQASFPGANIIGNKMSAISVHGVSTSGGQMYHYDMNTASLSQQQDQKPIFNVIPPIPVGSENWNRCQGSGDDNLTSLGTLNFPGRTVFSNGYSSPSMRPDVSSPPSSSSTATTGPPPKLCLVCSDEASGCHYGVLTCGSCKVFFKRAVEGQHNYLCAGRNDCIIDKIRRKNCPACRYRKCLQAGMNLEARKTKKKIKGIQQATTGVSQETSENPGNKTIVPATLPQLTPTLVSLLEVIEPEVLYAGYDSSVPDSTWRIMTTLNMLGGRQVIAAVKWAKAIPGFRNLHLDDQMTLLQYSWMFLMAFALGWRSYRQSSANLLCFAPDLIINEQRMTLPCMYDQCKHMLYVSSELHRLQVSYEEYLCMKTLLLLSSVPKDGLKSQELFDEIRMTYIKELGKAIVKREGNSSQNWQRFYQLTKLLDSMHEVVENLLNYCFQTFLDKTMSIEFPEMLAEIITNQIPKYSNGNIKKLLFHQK
Method in brief: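 Agonist-mode qHTS in HeLa cells stably expressing a glucocorticoid-response-element beta-lactamase reporter. Fluorescence intensity read with FRET substrate (2 h, room temperature) after 18 h compound treatment at 37 C.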

[18] = biological target: Glucocorticoid receptor (Homo sapiens) (UniProt P04150); experiment: qHTS assay to identify small molecule antagonists of the glucocorticoid receptor (GR) signaling pathway (AID 720692; active = well fitted inhibition curve with a large enough effect in the signal ratio in the repeat runs, not every such curve was filed as active; the % refers to the signal ratio)
Method in brief: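 Inhibition of dexamethasone-driven (5 nM final) beta-lactamase expression was measured in GRE-reporter HeLa cells over 18 h at 37C. Fluorescence was read after 2 h with the B/G FRET substrate at room temperature.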

[19] = qHTS assay to test for compound auto fluorescence at 590 nm (red) in HepG2 cells (AID 720674)
Method in brief: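 Rose Bengal sodium served as the red fluorophore standard. HepG2 monolayers (overnight attachment, MEM with 10% FBS) were exposed to test compounds for 1 hr at 37 C and read at Ex 540/Em 590 nm.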

[20] = qHTS assay to test for compound auto fluorescence at 535 nm (green) in HEK293 cell free culture (AID 720682)
Method in brief: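 No cells present: wells hold DMEM supplemented with 10% FBS, into which compound or vehicle is pinned. Green emission is then recorded (485 nm excitation, 535 nm emission) and scaled to fluorescein.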
% is set by controls: 0 for no effect and ±100 for the full control effect.

CCCCC(CC)COC(=O)COc1ccc(Cl)cc1Cl (configuration not stated)
inactive: Potency [1] | Potency [2] | Potency [3] | Potency [4] | Potency [5] | Potency [6] | Potency [7] | outcome [8] | Potency [9] | outcome [10] | outcome [11] | Potency [12] | Potency [13] | outcome [14] | Potency [15] | outcome [16] | Potency [17] | Potency [18]

O=C1c2ccccc2S(=O)(=O)N1CCCCN1CCN(c2ncccn2)CC1
inactive: Potency [1] | Potency [2] | Potency [3] | Potency [4] | Potency [5] | Potency [6] | Potency [19] | Potency [7] | Potency [9] | outcome [11] | outcome [20] | Potency [12] | Potency [13] | outcome [14] | outcome [16] | Potency [17] | Potency [18]

CNC(=O)CN(CCN(CCN(CC(=O)[O-])CC(=O)NC)CC(=O)[O-])CC(=O)[O-].O.[Gd+3]
inactive: Potency [1] | Potency [2] | Potency [3] | Potency [4] | Potency [5] | Potency [6] | Potency [19] | Potency [7] | Potency [9] | outcome [10] | outcome [11] | outcome [20] | Potency [12] | Potency [13] | outcome [14] | Potency [15] | outcome [16] | Potency [18]

C/C=C/C(=O)CC
inactive: activation [1] -0.927% [at 18 µM] | activation [2] 0.488% [at 17.9 µM] | activity change, negative = cytotoxicity [3] -24.4% [at 17.9 µM] | activity, negative = cytotoxicity [4] -7.15% [at 17.9 µM] | activity change, negative = cytotoxicity [5] 4.97% [at 17.9 µM] | ratio activity, negative = MMP loss [6] 2.87% [at 17.9 µM] | fluorescence, relative to Rose Bengal [19] -0.234% [at 18.6 µM] | fluorescence, % of fluorescein control [7] 0.0122% [at 18.6 µM] | fluorescence, % of triamterene [8] -0.166% [at 18.6 µM] | fluorescence, % of fluorescent control [9] -0.535% [at 18.6 µM] | fluorescence, % of fluorescein [10] 0.0426% [at 18.6 µM] | fluorescence, % of fluorescent control [11] 0.0584% [at 18.6 µM] | activity change [20] 0.0169% [at 18.6 µM] | fluorescence, % of Rose Bengal [13] 0.0791% [at 18.6 µM] | fluorescence, % of fluorescent control [14] -0.0097% [at 18.6 µM] | fluorescence, % of fluorescein control [15] -0.0146% [at 18.6 µM] | fluorescence, % of fluorescent control [16] -0.0002% [at 18.6 µM] | activation [17] -3.49% [at 15 µM] | Potency [18]

CN(C)c1ccc(CCO)cc1
inactive: Potency [1] | Potency [2] | Potency [3] | Potency [4] | Potency [5] | Potency [6] | Potency [19] | Potency [7] | Potency [9] | outcome [10] | outcome [11] | outcome [20] | Potency [13] | outcome [14] | Potency [15] | outcome [16]

CN1C[C@H]2c3ccccc3Oc3ccc(Cl)cc3[C@@H]2C1
inactive: Potency [2] | Potency [3] | Potency [4] | Potency [5] | Potency [6] | Potency [19] | Potency [7] | outcome [8] | Potency [9] | outcome [11] | Potency [12] | Potency [13] | outcome [14] | Potency [15]
active: Potency [1] 29.8 µM

C/C=C/C=C/CO
inactive: Potency [1] | Potency [2] | Potency [3] | Potency [4] | Potency [5] | Potency [6] | Potency [19] | Potency [7] | outcome [8] | Potency [9] | outcome [10] | outcome [11] | outcome [20] | Potency [12] | Potency [13] | outcome [14] | Potency [15] | Potency [18]

Cc1ccc(N=Nc2c(O)c(C(=O)O)cc3ccccc23)c(S(=O)(=O)O)c1
active: Potency [4] 11.8 µM
inactive: Potency [1] | Potency [2] | Potency [3] | Potency [5] | Potency [19] | Potency [7] | outcome [8] | Potency [9] | outcome [10] | outcome [11] | outcome [20] | Potency [12] | Potency [13] | outcome [14] | Potency [15] | outcome [16]

CC(COCCO)OCCO (configuration not stated)
inactive: Potency [1] | Potency [2] | Potency [3] | Potency [4] | Potency [5] | Potency [19] | Potency [7] | outcome [8] | Potency [9] | outcome [10] | outcome [11] | outcome [20] | Potency [12] | Potency [13] | outcome [14] | Potency [15] | outcome [16]

NCC(=O)CCC(=O)O
inactive: Potency [1] | Potency [2] | Potency [3] | Potency [4] | Potency [5] | Potency [19] | Potency [7] | Potency [9] | outcome [11] | outcome [20] | Potency [12] | Potency [13] | outcome [14] | Potency [15] | outcome [16] | Potency [18]

ClCCOCCOCCCl
inactive: Potency [1] | Potency [2] | Potency [3] | Potency [4] | Potency [19] | Potency [7] | outcome [8] | Potency [9] | outcome [11] | outcome [20] | Potency [12] | Potency [13] | outcome [14] | Potency [15] | outcome [16]

Nc1ccccc1S(=O)(=O)c1ccccc1
inactive: Potency [1] | Potency [2] | Potency [3] | Potency [4] | Potency [5] | Potency [7] | outcome [8] | Potency [9] | outcome [10] | outcome [11] | Potency [13] | outcome [14] | Potency [15] | outcome [16] | Potency [18]

C#CCN(C)CCCOc1ccc(Cl)cc1Cl
inactive: Potency [1] | Potency [2] | Potency [3] | Potency [4] | Potency [5] | Potency [7] | outcome [8] | Potency [9] | outcome [10] | outcome [11] | outcome [20] | Potency [12] | Potency [13] | outcome [14] | Potency [15] | outcome [16] | Potency [17] | Potency [18]

NCC(=O)O
inactive: Potency [1] | Potency [2] | Potency [3] | Potency [5] | Potency [6] | Potency [19] | Potency [7] | outcome [8] | Potency [9] | outcome [11] | outcome [20] | Potency [13] | outcome [14] | Potency [15] | outcome [16] | Potency [18]

CCCCC
inactive: Potency [1] | Potency [2] | Potency [3] | Potency [4] | Potency [5] | Potency [7] | outcome [8] | Potency [9] | outcome [10] | outcome [11] | outcome [20] | Potency [12] | Potency [13] | outcome [14] | Potency [15] | outcome [16] | Potency [18]
